The values below come from PubChem BioAssay (NCI).

The structures appear in SMILES notation. Compounds without any hit were thinned out: in the full panel of roughly 83,000, 20% have a hit.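 Cell lines were cultured in 96-well plates, exposed to a single compound concentration, and assessed for percent growth 48 hours later.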 Values without a mark were called inactive. Active and inactive are the calls of the source. How the source made its calls: active means growth percent below 10; inactive means the rest.

Some test systems named below: RPMI-8226 leukemia; OVCAR-8 ovarian; OVCAR-5 ovarian; OVCAR-4 ovarian; SK-OV-3 ovarian; IGROV1 ovarian; OVCAR-3 ovarian; HS 578T breast; NCI/ADR-RES ovarian; T-47D breast; BT-549 breast; MDA-MB-435 melanoma; SW-620 colon; MCF7 breast; HCT-116 colon; HCC-2998 colon; KM12 colon.
Experiment in all cases: NCI-60 one-dose screen, 48 h (100 = growth as untreated, 0 = no growth, -100 = all killed)
Conditions in all cases: 10 µM unless noted

On to `Nc1c(Cl)cc(/C=C2\C=Cc3ccccc32)cc1Cl`, for which the growth is 107% in the test on RPMI-8226 leukemia; 104% in the test on OVCAR-8 ovarian; 102% with OVCAR-5 ovarian; 107% in the test on OVCAR-4 ovarian; 102% with SK-OV-3 ovarian; 103% in the test with IGROV1 ovarian. The growth is 111% in the test with OVCAR-3 ovarian; 115% with HS 578T breast; 101% in the test on NCI/ADR-RES ovarian; 95.6% in the test on T-47D breast; 101% in the test on BT-549 breast; 107% in the test with MDA-MB-435 melanoma. The growth in the test on SW-620 colon is 111%; in the test on MCF7 breast it was 123%; in the test with HCT-116 colon, 103%; in the test with HCC-2998 colon, 98%; in the test on KM12 colon, 106%.

Turning to `COc1ccc(C2[C@@H](c3ccccc3)C(=O)N2c2cc(OC)c(OC)c(OC)c2)cc1F` (some centres undefined), the growth is 6.59% (active) with RPMI-8226 leukemia; 1.85% (active) with OVCAR-8 ovarian; 65.1% with OVCAR-5 ovarian; 59% in the test with OVCAR-4 ovarian; 4.86% (active) with SK-OV-3 ovarian; 18.8% in the test on IGROV1 ovarian. The growth with HS 578T breast is 31.3%; in the test on NCI/ADR-RES ovarian it was 11.9%; in the test with BT-549 breast, -2.79% (active); in the test on MDA-MB-435 melanoma, -23% (active); in the test with SW-620 colon it was 24.2%; in the test on MCF7 breast it was 12.5%. For the same molecule, the values for the growth in the test with HCT-116 colon, in the test with HCC-2998 colon and in the test with KM12 colon were 3.36% (active), 15.1% and 13.2%, respectively.

As to `COc1ccc(C2C3=C(COC3=O)N(CCO)c3cc4c(cc32)OCO4)cc1OC` (centres undefined), the growth with RPMI-8226 leukemia was 88.8%; in the test on OVCAR-8 ovarian, 102%; in the test on OVCAR-5 ovarian, 94.7%; in the test on OVCAR-4 ovarian it was 88.1%; in the test with SK-OV-3 ovarian it was 84.1%; in the test on IGROV1 ovarian, 60.9%. The growth in the test with OVCAR-3 ovarian is 43%; in the test with HS 578T breast, 92.4%; with T-47D breast, 87.5%; in the test on BT-549 breast it was 80.5%; in the test with MDA-MB-435 melanoma, 5.99% (active); in the test on SW-620 colon, 61.6%. The growth is 64.3% in the test on MCF7 breast, 68.6% with HCT-116 colon, 74.5% in the test with HCC-2998 colon and 62.4% in the test on KM12 colon.

For the molecule `CS(=O)/C(C#N)=C\C=C\c1cccc(Cl)c1` (centres undefined), the growth in the test with RPMI-8226 leukemia is 2.54% (active); in the test on OVCAR-8 ovarian it was 26.3%; in the test on OVCAR-5 ovarian it was 34.1%; in the test on OVCAR-4 ovarian, 34.7%; with SK-OV-3 ovarian it was 43.7%; in the test on IGROV1 ovarian, 23.4%. Besides, the growth in the test with OVCAR-3 ovarian is 10.6%; in the test on HS 578T breast, 43.2%; in the test on NCI/ADR-RES ovarian it was -44.1% (active); in the test on T-47D breast, 16.5%; in the test with BT-549 breast, 9.95% (active); with MDA-MB-435 melanoma it was 5.01% (active). In addition, the growth in the test with SW-620 colon was 14.9%; in the test on MCF7 breast, 12.9%; with HCT-116 colon, -28.1% (active); in the test with HCC-2998 colon, -31.1% (active); in the test on KM12 colon, 12.5%.

Take `O=C(CN1C(=O)S/C(=C\C(Cl)=C\c2ccccc2)C1=O)NC1CCS(=O)(=O)C1` (centres undefined): the growth in the test on RPMI-8226 leukemia is 21.7%; with OVCAR-8 ovarian it was 47.1%; in the test on OVCAR-5 ovarian, 110%; in the test with OVCAR-4 ovarian, 78.7%; in the test with SK-OV-3 ovarian, 106%; in the test with IGROV1 ovarian it was 41.3%. The growth in the test with OVCAR-3 ovarian is 19.4%; with HS 578T breast it was 87.4%; in the test with NCI/ADR-RES ovarian, 84%; in the test on T-47D breast, 15.7%; in the test with BT-549 breast, 76.5%; with MDA-MB-435 melanoma, 66.2%. In addition, the figures for the growth in the test with MCF7 breast, in the test on HCT-116 colon and with KM12 colon were 13.7%, 5.67% (active) and 65.4%, respectively.

Consider `N#Cc1c(-c2ccccc2)cc(-c2ccccc2)n(CCCCC(=O)NO)c1=O`, for which the growth was 0.83% (active) in the test on RPMI-8226 leukemia; 15.6% with OVCAR-8 ovarian; 13.6% in the test on OVCAR-5 ovarian; 34% in the test on OVCAR-4 ovarian; 42.1% in the test with SK-OV-3 ovarian; 20% in the test with IGROV1 ovarian. In addition, the growth was 20.5% with OVCAR-3 ovarian; 27.4% in the test on HS 578T breast; -16.2% (active) in the test with NCI/ADR-RES ovarian; 9.65% (active) in the test with T-47D breast; 52.8% in the test on BT-549 breast; -13.7% (active) with MDA-MB-435 melanoma. Also, the growth with SW-620 colon was 11.5%; in the test on MCF7 breast, 20.5%; in the test with HCT-116 colon, 5.09% (active); in the test on HCC-2998 colon, 29.3%; in the test on KM12 colon it was 22.9%.

As for `Cc1cc(O)cc(-c2nn(C)cc2-c2cc(N3CCOCC3)nc(-c3cccnc3)n2)c1`, the growth is 38.2% with RPMI-8226 leukemia; 47.1% with OVCAR-8 ovarian; 84.6% in the test on OVCAR-5 ovarian; 73.1% in the test on OVCAR-4 ovarian; 38.5% with SK-OV-3 ovarian; 45% with IGROV1 ovarian. Moreover, the growth with OVCAR-3 ovarian is 8.62% (active); in the test with HS 578T breast, 20.5%; in the test on NCI/ADR-RES ovarian, 45.9%; with T-47D breast, 28.8%; with BT-549 breast, 36.3%; with MDA-MB-435 melanoma, 3.68% (active). Also, the growth with SW-620 colon was 38.4%; in the test with MCF7 breast, 14.9%; with HCT-116 colon, 17.3%; with KM12 colon, 28.9%.

As to `CCOC(=O)c1c(NC(=O)c2ccccc2)sc2c3c(ccc12)OCN(C)C3`, the growth with RPMI-8226 leukemia is -46.2% (active); in the test on OVCAR-8 ovarian, 28.5%; in the test with OVCAR-5 ovarian, -0.612% (active); in the test on OVCAR-4 ovarian, 61.8%; with SK-OV-3 ovarian, 88.5%; in the test with OVCAR-3 ovarian it was 52.1%. Besides, the growth in the test on HS 578T breast was 57.9%; with NCI/ADR-RES ovarian it was 5.26% (active); in the test with T-47D breast it was -10.1% (active); with BT-549 breast, 62.2%; in the test with MDA-MB-435 melanoma, -88.5% (active); in the test on SW-620 colon, -42.3% (active). Moreover, the growth was -50.6% (active) in the test on MCF7 breast, -20.9% (active) with HCT-116 colon, -85% (active) in the test with HCC-2998 colon and 8.58% (active) in the test with KM12 colon.

As for `C[C@@H]1NC(=O)[C@H](Cc2ccccc2)N(Cc2cccnc2)C1=O`, the growth in the test with RPMI-8226 leukemia is 105%; in the test with OVCAR-8 ovarian it was 102%; in the test with OVCAR-5 ovarian it was 96.7%; with OVCAR-4 ovarian, 102%; in the test with SK-OV-3 ovarian, 99.2%; in the test on IGROV1 ovarian it was 107%. Moreover, the growth in the test with OVCAR-3 ovarian was 110%; in the test with HS 578T breast, 94.3%; with NCI/ADR-RES ovarian, 104%; in the test with T-47D breast, 94.6%; in the test on BT-549 breast, 73.2%; in the test with MDA-MB-435 melanoma, 104%. Moreover, the growth in the test with MCF7 breast is 91.5%; in the test with HCT-116 colon, 71%; in the test with KM12 colon, 103%.
